# Test results taken from PubChem BioAssay AID504773 (Broad Institute, 2011).
# Measured potencies and affinities stand elsewhere. The source made the active and inactive calls.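 How the source made its calls: active means polarization signal falls with dose and the fitted half-maximal concentration is at or below ten times the sample's top valid dose; inconclusive means flat curve at 30 to 70% inhibition, or poor fit; inactive means signal rises, flat within 30%, or potency beyond limit.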
# Biological target: Golgi-associated PDZ and coiled-coil motif-containing protein (Homo sapiens) (UniProt Q9HD26)
# Experiment: potency against CAL PDZ-peptide interaction – biochemical, fluorescence polarization, Cerulean-tagged CAL PDZ, cherry-picks, dose response (AID 504773);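 further: 0% = DMSO neutral wells and -100% = excess unlabeled competitor peptide wells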
# Conditions: CAL PDZ-peptide binding, 1 h; series mostly up to 50 µM; activity change, negative = inhibition: at the top concentration
row,Compound,"activity change, negative = inhibition"
1,COCCN(C(=S)Nc1ccccc1OC)C1CCN(C(C)C)CC1,7.01% (inactive)
2,CCCn1cnc2c(SCCc3ccccc3)nc(N)nc21,-32.1% (inactive)
3,Cc1cc(/C=C2\SC(=O)N(C)C2=O)c(C)n1-c1ccc(O)cc1,7.87% (inactive)
4,COC(=O)CN1C(=O)C(O)=C(C(C)=O)C1c1ccc([N+](=O)[O-])cc1 (configuration not stated),15.1% (inactive)
5,COc1ccc(CC(=O)NCC2CCCN(Cc3cccc(SC)c3)C2)cc1 (configuration not stated),26.5% (inactive)
6,Cc1ccnc2nc(C(=O)OCCOc3ccc(F)cc3)nn12,-16.9% (inactive)
7,O=C(c1ccccc1Cl)N(Cc1ccc(Cl)c(Cl)c1)N1C(=O)CCCC1=O,18.9% (inactive)
8,Cc1cccc(C(=O)Nc2ccc(C(=O)/C=C/c3ccncc3)cc2)c1,21.8% (inactive)
9,O=C(NCCCn1ccnc1)c1ccccc1F,19.4% (inactive)
10,Cc1ccccc1-n1c(C)c(C#N)c(=O)c(-[n+]2ccccc2)c1[S-],-36.7% (inactive)
11,CCN(CC)S(=O)(=O)c1ccc(/C=C/C(=O)OCC(=O)N(C)C)cc1,-4.78% (inactive)
12,Cc1cccc(NC(=O)Cn2cnc3c(oc4ccccc43)c2=O)c1C,14.4% (inactive)
13,CO[C@H]1O[C@H](C)[C@@H](O)C[C@H]1NC(=O)OCc1ccccc1,-71% (inactive)
14,CCn1c(=O)c(C(C)=O)c(O)c2ccccc21,7.91% (inactive)
15,CCCCC(CCC(=O)Nc1nccs1)C(=O)O (configuration not stated),25.2% (inactive)
16,O=C1CSC(=Nc2ccccc2Cl)N1,5.39% (inactive)
17,COc1ccc(CCn2c(=S)[nH]c3ccc(N4CCOCC4)cc3c2=O)cc1OC,-31.4% (inactive)
18,COC(=O)C1CCN(C(=O)/C(C)=C\c2ccccc2)CC1,-13.2% (inactive)
19,O=C(NCc1cccnc1)c1ccc(Cn2c(=S)[nH]c3ccc(Br)cc3c2=O)cc1,2.36% (inactive)

row,Compound,"activity change, negative = inhibition"
1,N#Cc1ccc(CC(=O)c2ccccc2)[nH]c1=O,4.17% (inactive)
2,O=C(O)c1[nH]c2ccccc2c1C(c1ccccc1)c1c(C(=O)O)[nH]c2ccccc12,24.1% (inactive)
3,O=C(Cc1ccccc1)NN=C1CCCC1,6.19% (inactive)
4,Cc1c(C)c2cc3c4c(oc3c(C)c2oc1=O)CCCC4,19.3% (inactive)
5,CCN(C(=O)CSc1ncccc1C(=O)O)C1CCCCC1,29.8% (inactive)
6,CC(C)=Cc1oc2ccc([N+](=O)[O-])cc2c1N1CCOCC1,14.7% (inactive)
7,COC(=O)CN1C(=O)N/C(=C/c2cc(Cl)c(OC)c(OC)c2)C1=O,-0.528% (inactive)
8,CCOCCCNC(=O)c1ccc2c(=O)n(Cc3ccc4c(c3)OCO4)c(=S)[nH]c2c1,5.52% (inactive)
9,COC(=O)c1ccc(CNC(=O)COC(=O)c2cc(Cl)nc(Cl)c2)cc1,-30% (inactive)
10,FC(F)(F)c1cc(-c2cccs2)nc2ncnn12,-9.28% (inactive)
11,Cc1ccc(S(=O)(=O)N2CCN(C(=O)N(C)C)CC2)cc1,31.8% (inactive)
12,CSc1ccccc1NC(=O)C1CC(c2c(F)cccc2Cl)=NO1 (configuration not stated),-8.91% (inactive)
13,CCOc1ccc(NC(=O)c2nsc(Cl)c2Cl)cc1,10.5% (inactive)
14,CCOC(=O)NC(=O)COC(=O)CCCSc1nc2ccccc2s1,-5.39% (inactive)
15,CSc1ccc(CNCCCSc2ncccn2)cc1,-9.87% (inactive)
16,O=C1OC2(CCCCC2)OC(=O)C1=CNc1nc2ccccc2s1,6.24% (inactive)
17,CCCCOc1ccc(C(=O)N2CCNC(=O)C2CC(=O)OC(C)C)cc1 (configuration not stated),-13.6% (inactive)
18,COC(=O)c1cccc([N+](=O)[O-])c1CS(=O)(=O)c1ccc(C)cc1,27.4% (inactive)
